HIV Env fusion = blocks HIV Env-driven cell-cell fusion. HeLa-JRFL Env/CEM21 cell fusion, luciferase. inhibition, % at 12.3 µM. actives 1.1% (n = 360,000). AID 651610;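 active = mean replicate inhibition score of at least 50 and every replicate individually at or above 50; inconclusive = only one of the two criteria met; inactive = mean below 50 and not all replicates reaching 50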
Shn3 inh set2 = reduces Shn3 3'UTR luciferase signal in osteoblasts. actives 0.52% (n = 360,000). inhibition, % at 12.5 µM. Clone20 osteoblast Shn3 3'UTR firefly luciferase, 24 h;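 active = mean inhibition of at least 75% with every replicate also reaching 75%; inconclusive = mean inhibition at least 75% but some replicate below; inactive = mean inhibition below 75%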
N-glyco inh = N-linked glycosylation inhibition. D54 ERlucT glycosylation luciferase reporter, 24 h; percent of 100 nM tunicamycin response. reporter increase, % at 12.5 µM. actives 0.23% (n = 360,000);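 active = mean luciferase reporter signal, scaled so untreated is 0 and the glycosylation-blocking control 100, at or above a set limit in every replicate; inconclusive = mean reaches the limit but not every replicate does; inactive = mean below the limit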;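 note: luciferase carries N-glycosylation sites so blocking glycosylation raises the light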
PAX8 inh HTS = lowers PAX8-driven luciferase in RMG-I cells; RMG-I TPO-luciferase reporter, SteadyGlo, 24 h; inhibition, % at 12.6 µM; actives 1.2% (n = 360,000); AID 652154;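 active = mean replicate inhibition at least 60% with every replicate also reaching 60%; inconclusive = only one of the two criteria is met; inactive = mean below 60% and not all replicates reaching 60%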;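 note: luciferase light reporting Pax8 driven TPO promoter activity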
NSD2 HMT inh = NSD2 (human) methyltransferase inhibition; actives 0.54% (n = 310,000); NSD2 peptide methylation, AlphaScreen, 120 min; inhibition, % at 12.5 µM; in the data active = inhibition above about 50%
Target sequence (O96028 whole entry, looked up): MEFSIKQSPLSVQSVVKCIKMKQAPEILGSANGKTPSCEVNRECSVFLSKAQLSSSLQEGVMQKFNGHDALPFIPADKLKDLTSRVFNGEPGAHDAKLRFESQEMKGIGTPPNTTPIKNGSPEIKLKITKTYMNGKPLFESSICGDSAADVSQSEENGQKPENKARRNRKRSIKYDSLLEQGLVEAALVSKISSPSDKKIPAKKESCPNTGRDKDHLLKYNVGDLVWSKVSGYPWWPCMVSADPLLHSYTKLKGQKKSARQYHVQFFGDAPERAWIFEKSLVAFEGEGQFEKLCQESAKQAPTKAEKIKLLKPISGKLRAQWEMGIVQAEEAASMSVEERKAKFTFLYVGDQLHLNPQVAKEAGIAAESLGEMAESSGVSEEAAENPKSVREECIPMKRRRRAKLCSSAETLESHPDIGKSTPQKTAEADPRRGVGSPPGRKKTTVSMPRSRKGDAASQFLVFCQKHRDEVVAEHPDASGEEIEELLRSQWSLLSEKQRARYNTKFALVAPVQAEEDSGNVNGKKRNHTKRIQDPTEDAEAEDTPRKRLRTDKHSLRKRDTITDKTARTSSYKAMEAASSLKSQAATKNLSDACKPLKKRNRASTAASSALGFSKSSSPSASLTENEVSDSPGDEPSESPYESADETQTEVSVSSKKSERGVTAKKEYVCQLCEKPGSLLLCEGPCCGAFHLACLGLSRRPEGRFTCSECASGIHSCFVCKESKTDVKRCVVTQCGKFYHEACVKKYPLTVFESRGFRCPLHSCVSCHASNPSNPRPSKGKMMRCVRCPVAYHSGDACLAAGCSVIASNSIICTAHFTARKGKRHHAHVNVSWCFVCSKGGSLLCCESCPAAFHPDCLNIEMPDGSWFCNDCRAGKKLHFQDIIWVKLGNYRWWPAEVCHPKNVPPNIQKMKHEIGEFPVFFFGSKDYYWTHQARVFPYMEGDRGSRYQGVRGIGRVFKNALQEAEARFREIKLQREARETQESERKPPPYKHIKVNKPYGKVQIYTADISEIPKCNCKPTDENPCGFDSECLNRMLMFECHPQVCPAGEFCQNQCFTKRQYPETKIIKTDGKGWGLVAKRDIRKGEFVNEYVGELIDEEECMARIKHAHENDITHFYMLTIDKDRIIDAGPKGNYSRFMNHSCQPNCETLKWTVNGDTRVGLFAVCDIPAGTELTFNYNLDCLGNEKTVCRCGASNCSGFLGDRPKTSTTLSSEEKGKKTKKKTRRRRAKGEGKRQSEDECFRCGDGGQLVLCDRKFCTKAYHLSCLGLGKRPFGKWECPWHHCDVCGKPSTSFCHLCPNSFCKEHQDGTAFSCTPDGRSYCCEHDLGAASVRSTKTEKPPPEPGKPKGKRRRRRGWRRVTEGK
EBV LMP1 NFkB = reduces LMP1-driven NF-kappaB luciferase signal | AID 504558 | inhibition, % at 12.5 µM | LMP1-induced NF-kappaB luciferase reporter cells, luminescence | actives 0.69% (n = 350,000); in the data active = inhibition above about 41%; inconclusive = no clear call, values can overlap the other calls
AlphaScreen art = interferes with AlphaScreen signal, flagging NSD2 false positives | shares compounds with NSD2 HMT inh | AlphaScreen artifact counterscreen, preloaded methylated H4 peptide | AC35, µM (titrated, usually from 10 µM) | actives 9.4% (n = 1,500); call rule not given here
A number is an active result; n = inactive; u = inconclusive; x = not tested or not shown. Compounds with a hit are over-represented: about 2.8% of the library has one in this group of screens.

SMILES | HIV Env fusion | Shn3 inh set2 | N-glyco inh | PAX8 inh HTS | NSD2 HMT inh | EBV LMP1 NFkB | AlphaScreen art
CCN(CC)Cc1c(O)c(Cl)cc2c(C)cc(=O)oc12 | n | n | n | n | 112.2 | n | n
Cc1noc(C)c1NC(=O)Nc1cccc2c1O[C@@H](CN(C)C(=O)NC(C)C)[C@@H](C)CN([C@@H](C)CO)C2=O | n | x | x | n | x | x | x
COc1ccccc1CNC(=O)c1ccc(CS(=O)(=O)c2ccc(Cl)cc2)o1 | x | x | x | x | n | x | x
Cc1ccc(S(=O)(=O)N(C)C[C@@H]2Oc3ccc(NC(=O)C4CCCCC4)cc3C(=O)N([C@@H](C)CO)C[C@@H]2C)cc1 | n | x | x | n | x | x | x
CN(C)c1ccc(C=c2c3ccccc3n3c2c2c([n+]3C)CCCC2)cc1 | n | 90.9 | 69.9 | 91.3 | 71.3 | 42.5 | 4.45µM
CC1CCC(C(C)C)C(OC(=O)C[n+]2cccc(C(N)=O)c2)C1 (stereo not drawn) | n | n | n | x | n | n | x
CNc1ccc(Br)cc(C(=O)/C=C/c2ccc(OC)cc2)c1=O | n | n | n | n | 66.2 | n | n
O=C(CC1SC2=NCCN2C1=O)Nc1ccccc1 (stereo not drawn) | n | n | n | x | 115.2 | n | n
O=C(CCc1nnc(CCCCc2ccccc2)o1)NC1CCCC1 | n | n | n | n | 82.9 | n | n
CN1C(=O)C(CCC(=O)O)NC1=S (stereo not drawn) | n | n | n | n | 77 | n | n
Cc1cc(C(=O)CN2C(=O)C3CC=CCC3C2=O)c(C)n1-c1ccccc1 (stereo not drawn) | n | n | n | n | n | n | x
Cc1cccc(OCC(=O)Nc2ncn[nH]2)c1C | n | n | n | n | 98 | n | n
O=C(Nc1ccccn1)c1ccc(CN(c2ccccc2)S(=O)(=O)c2ccccc2)cc1 | n | n | n | n | n | n | x
CCC(=O)N1CCN(c2ccc(NC(=O)c3cc4ccccc4o3)cc2Cl)CC1 | x | n | n | x | x | n | x
Cc1cccc2c(=O)c(C(=O)NCc3ccc(F)cc3)c[nH]c12 | n | n | n | n | 57 | n | n
CC(=NO)c1cc(Br)c2cccc3c2c1CC3 | n | n | n | n | 66.1 | n | n
COCC(=O)NC[C@@H]1N[C@@H](CO)[C@H]1c1ccc(-c2ccccc2F)cc1 | x | x | x | n | x | x | x
Cc1ccc(NC(=O)c2cc([N+](=O)[O-])ccc2NCc2cccnc2)cc1Cl | n | n | n | x | 127 | n | n
Cc1cnc(C2OCCO2)c2cccc(N)c12 | n | n | n | n | 156 | n | n
c1ccc(CNc2nc(-c3ccccn3)nc3ccccc23)cc1 | n | n | n | n | n | n | x
CCN1C(=O)/C(=C\c2ccc(-c3ccc([N+](=O)[O-])cc3OC)o2)SC1=Nc1cccc(C(=O)O)c1 | n | n | n | n | 60.5 | n | n
Cc1cc(C)nc(NS(=O)(=O)c2ccc(NC(=O)c3ccccc3Br)cc2)n1 | n | n | n | n | 64.9 | n | n
COc1cccc(CNC(=S)Nc2ccc(Cl)cc2C)c1 | n | n | n | n | 75 | n | n
COc1cccc(Cn2c(-c3nonc3N)nc3ccccc32)c1 | x | n | n | x | n | n | x
O=C(O)c1ccc(-n2cccc2/C=C2/NC(=O)N(c3ccccc3)C2=O)cc1 | u | n | n | n | 101 | n | n
SMILES | HIV Env fusion | Shn3 inh set2 | N-glyco inh | PAX8 inh HTS | NSD2 HMT inh | EBV LMP1 NFkB | AlphaScreen art
COc1ccc(NC(=O)N(C)C[C@@H]2Oc3c(cccc3N(C)C)C(=O)N([C@H](C)CO)C[C@@H]2C)cc1 | n | x | x | n | x | x | x
Cc1ccc2cccc(NC3OC(=O)c4ccccc43)c2n1 (stereo not drawn) | n | n | n | n | 86.9 | n | n
COCCN(C(=O)CCC(=O)Nc1ccccn1)C(C(=O)NC(C)C)c1ccc(C)cc1 (stereo not drawn) | n | n | n | n | 60 | n | n
CCC12C(=O)C(CC)(C(c3ccccc3)=C1c1ccccc1)[C@@H]1C(=O)N(c3ccccc3)C(=O)C12 (stereo partly drawn) | x | n | n | n | n | n | x
CC1Cc2ccccc2N1C(=O)COc1cccc(-n2cnnn2)c1 (stereo not drawn) | n | n | n | n | 130 | n | n
NS(=O)(=O)c1ccc(CCNC(=O)CN2CCN(c3cccc(Cl)c3)CC2)cc1 | n | n | n | n | n | n | x
COCC(C)OC(=O)/C(C#N)=C\c1coc2ccc(C)cc2c1=O (stereo not drawn) | n | n | n | n | 50.4 | n | n
CC(=O)Nc1ccc(S(=O)(=O)NCCSCc2ccc(Cl)cc2Cl)cc1 | u | n | n | n | 50 | n | n
O=C(O)c1ccc(/C=C(\c2nc3ccccc3[nH]2)c2nc3ccccc3s2)cc1 | n | n | n | n | n | n | x
CCCn1c2c(c(O)c(C(=O)NCCCN(CC)CC)c1=O)CCCC2 | n | n | n | n | 58.9 | n | n
COc1ccc(C2=NNC(c3cccs3)=Nc3ccc(OC)cc32)cc1 | x | n | n | x | 51.0 | n | n
Cc1ccc(CN2C(=O)N/C(=C\c3cccn3-c3cccc(C(=O)O)c3)C2=O)cc1 | n | n | n | n | 59 | n | n
COC(=O)[C@]12CCCCC=C1N(Cc1ccc(Cl)cc1Cl)C(=O)[C@H](CC(=O)NCc1ccccc1)C2 | n | x | x | n | x | x | x
COCC(=O)Nc1ccc2c(c1)C(=O)N(C)[C@H]1CC[C@@H](CC(=O)NCC(F)(F)F)O[C@H]1CO2 | x | x | x | n | x | x | x
O=C(c1ccncc1)N1C[C@H]2[C@@H](c3ccccc31)[C@H](CO)N2C(=O)c1ccccc1F | x | x | x | n | x | x | x
CC1=CS(=O)(=O)CC1Sc1ncn[nH]1 (stereo not drawn) | x | n | n | x | 143.5 | n | n
COc1ccc(C)cc1NCc1ccc([N+](=O)[O-])cc1 | n | n | n | n | n | n | x
Cc1ccc(Sc2ncccc2C(N)=O)cc1 | n | n | n | n | 106.2 | n | n
C[C@H](CO)N1C[C@H](C)[C@@H](CN(C)C(=O)c2ccncc2)Oc2ncc(-c3ccc(C(=O)N(C)C)cc3)cc2C1=O | n | x | x | n | x | x | x
C[C@H]1CN([C@@H](C)CO)C(=O)c2cc(/C=C/c3ccccc3)cnc2O[C@H]1CN(C)S(=O)(=O)c1ccccc1 | n | x | x | x | x | x | x
CCOC(=O)c1cc(OC(=O)c2ccccc2OC)n(-c2ccccc2)n1 | n | n | n | x | n | n | x
COc1ccc(S(=O)(=O)N(C)C[C@@H]2Oc3ccc(NC(=O)Nc4cccc5ccccc45)cc3CC(=O)N([C@H](C)CO)C[C@@H]2C)cc1 | n | x | x | x | x | x | x
CC(C)(C)NC(=O)C(Cc1ccccc1)NS(=O)(=O)c1ccc2c(c1)CCC(=O)N2 (stereo not drawn) | n | n | n | x | x | n | x
O=C(Cc1ccccc1Cl)NC1(O)C(=O)c2ccccc2C1=O | n | n | n | n | 94 | n | n
NC(=NCc1ccc2c(c1)OCO2)NC(=O)c1ccccc1 | n | n | n | n | 88.1 | n | n
C[C@@H](NC(=O)C[C@H]1CC[C@H]2[C@@H](COC[C@H](O)CN2C)O1)c1ccccc1 | n | x | x | n | x | x | x

Assay outcomes as filed in PubChem.
